Experimental data from PubChem BioAssay AID493197 (Broad Institute, 2011).
Entries with a potency or affinity are not part of this list. Inconclusive results are not listed. Activity calls are given as the source filed them. No rule for the calls is given here.

Assay: anti-trypanosomal activity in host cells – cell-based, plate reader, dry powder, set 3, dose response (AID 493197)
Details: intracellular Trypanosoma cruzi in host cells; series mostly up to 19.5 µM

Compound	outcome
COCCNC(=O)C1(C)CCCN(C(=O)c2ccc(OC)c(OC)c2)C1 (configuration not stated)	inactive
CCCNC(=O)C1(C)CCCN(C(=O)c2ccc(OC(F)F)cc2)C1 (configuration not stated)	inactive
CCCNC(=O)C1(C)CCN(C(=O)Cc2ccc(OC)c(OC)c2)C1 (configuration not stated)	inactive
CCCNC(=O)C1(C)CCCN(C(=O)Cc2ccc(OC)c(OC)c2)C1 (configuration not stated)	inactive
COCCNC(=O)C1(C)CCCN(C(=O)c2cc(OC)c(OC)c(OC)c2)C1 (configuration not stated)	inactive
COc1ccc(CCNC(=O)C2CCCCC2)cc1OC	inactive
COc1ccc(CCN2CC(C(=O)NCc3ccc(F)cc3)CC2=O)cc1OC (configuration not stated)	inactive
COc1ccc(CN2CCC(C(=O)NC3CCCC3)CC2)cc1OC	inactive
CCNC(=O)C1(C)CCCN(C(=O)Cc2ccc(OC)c(OC)c2)C1 (configuration not stated)	inactive
COc1cc2c(cc1OC)C(C)N(CCC(N)=O)CC2 (configuration not stated)	inactive
CCNC(=O)C1(C)CCN(C(=O)c2ccc(OC)c(OC)c2)C1 (configuration not stated)	inactive
CCNC(=O)C1CCCN(C(=O)c2cc(OC)c(OC)c(OC)c2)CC1 (configuration not stated)	inactive
